Source: the supplement of paper PMC6555819

What follows are sequences tested on VDR:RXRa (NR concentration 270 nM, RXRa partner concentration 90 nM) (assay: PBM binding z-score (relative to random genomic background probes); higher = stronger binding; sequences stand for … in GC…GCGATTGACAGCGTAGAATGAAGG).
Description: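 Protein-binding microarray (Agilent 4x180K custom design, double-stranded 60-nt probes: 5' GC cap, 34-nt variable region, 24-nt constant primer region; full probe sequence given). Purified or IVT nuclear receptor:RXRα heterodimers (3:1 NR:RXRα, mostly 270:90 nM) or homodimers were incubated for 1 h in PBS with 2% milk and no ligand, then detected with Alexa488 antibodies. Fluorescence from o1-orientation probes (~5 replicates averaged) was converted to z-scores against 500 random hg19 background probes. Variable regions are seed direct-repeat (DR0–DR5) sites, all their single-nucleotide variants and half-site ablations.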

Sequence | PBM binding z-score
TCGAGTAGGTTACGAATGGGGCATTCAGCTTTCT | -0.137
CCTACTGGGCCAAAGGTCACTGATTCCAATGCTC | 4.55
CCTAGCAGGCCAATCTGGGTCACTCAAGGCTTGA | 0.724
CGATCGAGGGCATGAGTTGATAGCAAATGCCGAT | 0.973
CCAGACAGGTGAGAAGGTAGCTCAGCCTCGATTA | -0.387
TCATATAGGTAAAAGGTGAAAATCGGTGTGGTAA | 1.65
TCGACTAGGTTAGGGGCATTCAGAATGGCGTCGA | 0.465
CTCGTAAGGTCGGTTGAGGTGAGTATACGGATAA | 1.75
GCTGTTAGTTGAAAGGGCAACCGAATGATTCTCG | 0.572
TCTTGTAGATCATCAGGAGGTTAAGAAAGATCGA | 0.351
GCGACTGGGGCAAAGCTGGTTACCATAAGGTTGG | -0.475
CTACCAAGGTGAACAACGTCGTTGATTACTATTC | 0.38
GCTAGCTGGCCATTTGGGTCACTCAATGACGGGC | -0.155
ATACGAAGGTGATCGTGAGGTCGTTGATACTAAC | 3.09
TCTTATAGATCAACAGGAGGTTAAGAAAGATCGA | 1.01
AGAACGAGGGCAATGAGTTAATAGCACGGGTGGC | 4.04
CCGACAGGGGCAAAGGTTACCATACTCAGTACGA | 2.6
CCGACTGGGGCAACGTTACCATAACGCACAGCCA | -0.557
CGAACTAGGTCATCCAGGACATTGAATACATTGA | 5.52
GTACCAAGGTGAATAGGACGTTGATGAGTAGGCG | -0.357

Sequence | PBM binding z-score
ATCGAAAGGTCGAGGTGTGTATAGAGAAAGGGAA | 2.32
CCTAGTGGGCCATTCAGAGGTCATTGATCATATG | 3.85
TAGCCTAGGTCATGGGCCGGTATACCACGCGAAC | 2.18
AGAACGAGGGCACGCTTAGTTGATAGCAGAGTAG | 1.19
TCATATAGGTACTACAGGTGAAAGTCGGCATCTA | 0.876
GCTGCTAGGTCAACTGCTGGTCAGCTAAAGCTCG | 1.38
CCTGCTAGGTCATGGTCAGCTATTCTACAGTATG | 1.52
CCTTACGTGTCACGAGGTTATAGCACGACGAGCG | 1.89
CCGAGAAGGTTATGGGGCATTCAGGCAACGGTGA | 0.66
TCTGCTAGGTCAACGATGGTCAGCTAGTCTGCTA | 1.43
TGAATAAGGTTAAAGATCAGGGAACGTGGCGTCG | 1.37
CCTAGTTGGTCACGGTCACACACGCTATAGGTAC | 1.12
TCTCGTAGATCAGCAGGTTAAGAAAGCTGGCCAA | 0.21
GCATATAGGTAATACAAGGTGATAGTCCGATTGT | -0.0322
CCTACTGCGCCACGAAAGGTCATTGATTCAGTGA | 4.08
GTACCTAGGTGAATAGGTCGTTGATGAGTAGGCG | 0.549
AGAACGAGGGCCATGAGTTGATAGCACGGGTGGC | 0.196
TCTAGTTGGTCAAACGTCACACACTCGAAATGCG | 0.811
CGGACTAGGTCAAGGACAGTGAATCTCCGCACGC | 0.867
CCTGCTAGGTCAATGGTGAGCTAAAGCAGCTCGC | 0.217
